An excerpt weighted towards active compounds, which were near 2.9% of everything screened.
EP2 mod = EP2 receptor (human) modulation; 260,000 compounds, 0.83% hits; AID 940; EP2-expressing cells, cAMP HTRF FRET, PGE2 co-stimulation; induction, % at 25 µM;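 active = compounds whose cAMP rise, as percent of the full-agonist control response, exceeds 60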;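 note: rat C6 glioma line stably carrying human EP2 under a CMV promoter; the protocol text gives 20 µM as final concentration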
Target sequence (P43116 whole entry, looked up): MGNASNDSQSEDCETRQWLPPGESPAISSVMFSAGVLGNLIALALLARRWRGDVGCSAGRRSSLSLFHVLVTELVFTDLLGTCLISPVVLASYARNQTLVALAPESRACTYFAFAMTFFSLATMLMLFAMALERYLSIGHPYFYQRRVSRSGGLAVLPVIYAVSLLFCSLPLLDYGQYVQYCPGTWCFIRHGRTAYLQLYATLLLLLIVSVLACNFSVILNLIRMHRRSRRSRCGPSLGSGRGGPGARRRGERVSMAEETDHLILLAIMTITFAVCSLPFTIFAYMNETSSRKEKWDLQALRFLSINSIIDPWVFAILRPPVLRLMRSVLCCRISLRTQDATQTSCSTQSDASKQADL
PGE2 EP2 inh = EP2 receptor (human) inhibition; C6 glioma cells expressing human EP2, cAMP TR-FRET; cells stimulated with saturating PGE2; inhibition, % at 25 µM; 260,000 compounds, 0.52% hits;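 active = percent inhibition above 40 after rounding to a whole number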;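 note: rat C6 glioma host cells with rolipram phosphodiesterase inhibitor present; the protocol text gives 20 µM as final concentration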
RAM network inh = blocks the yeast RAM network | inhibition, % at 50 µM | 190,000 compounds, 1.8% hits | S. cerevisiae dse1pr::URA3 reporter, 5-FOA growth OD615, 2 d; analog-sensitive cbk1-as2 kinase mutant strain;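 active = inhibition above a set limit, 3 SD over mean compound inhibition, cut at about 8.4% in these data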;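 note: inhibition rescues growth on 5-FOA so higher OD means more RAM inhibition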
SKN-1 block = blocks SKN-1 activity in C. elegans. C. elegans VP596 Pgst-4::GFP/RFP ratio, acrylamide-induced, 24 h. 360,000 compounds, 0.49% hits. inhibition, % at 21.8 µM;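 active = interference check ratio from 0.5 to 1.5 plus GFP to RFP signal ratio inhibition reaching or exceeding a fixed threshold, cut at about 30% in these data, passing the limit was not always enough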
NR1D1 modulator = modulates human Rev-erb alpha binding to DNA | P20393 | Rev-erbα–FITC-DNA binding, fluorescence polarization, 90 min | activity, % at 10 µM | 370,000 compounds, 0.79% hits;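 active = activity above about 14%, limit read from the data; passing the limit was not always enough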
PG9 Ab binder = binds the HIV-1 gp120 antibody PG9; inhibition, % at 6.7 µM; TR-FRET gp120-PG9 antibody binding; 360,000 compounds, 0.43% hits; in the data active = inhibition above about 8.5%
Numbers stand for hits; 0 = inactive; - = not tested or not shown; ! = repeats disagree.

SMILES	EP2 mod	PGE2 EP2 inh	RAM network inh	SKN-1 block	NR1D1 modulator	PG9 Ab binder
CCOc1ccc2[nH]c(=O)c(CN(CCN3CCOCC3)C(=S)NC)cc2c1	0	0	-	-	-	-
Cc1cccc(Nc2nc(NCc3ccco3)nc(N)c2[N+](=O)[O-])c1	0	0	-	0	0	0
Cc1ccc(Cn2c(/C=C/c3ccco3)nc3ccccc32)cc1	0	0	0	0	0	0
O=C(c1ccc(-c2cccc(C(F)(F)F)c2)o1)N1CCOCC1	0	0	0	45	0	0
COCCN(C(=O)c1ccc(Cl)cc1)c1nnc(-c2cccnc2)s1	0	0	-	-	-	-
Cc1ccc(C2(O)CCN(CCNC(=O)c3cc4c(s3)CCC4)CC2)cc1	0	0	-	-	-	-
Cc1cccc(C)c1OCC(=O)Nc1nnc(C2CCCO2)s1 (configuration not stated)	0	0	0	37	0	0
CC(=O)Nc1ncnc2c1c(-c1ccc(Cl)cc1)nn2C(C)(C)C	0	0	8.9	0	0	0
Cc1ccc2nc(N/N=C/c3cccc(C)n3)cc(C)c2c1	0	40	-	-	-	-
COc1ccc(CN2CCc3sccc3C2C)cc1CN1CCOCC1 (configuration not stated)	0	0	-	-	-	-
NNC(=O)CNC(c1ccccc1)c1cc(Br)ccc1NC(=O)c1cccc(Cl)c1 (configuration not stated)	0	0	0	0	0	0
COc1ccc(C(O)CNc2ccc(C)cc2)cc1 (configuration not stated)	0	-	0	36	0	0
c1ccc2c(c1)CCN(C1=Nc3cccc4cccc1c34)C2	0	0	0	48.8	0	0
CN(C)CCO/N=C(\c1ccc(Br)cc1)c1cccnc1	-	-	-	0	0	0
CCOc1ccc(OCC)c(NC(=O)CSc2nnc3c4c5c(sc4nc(C)n23)CCCC5)c1	0	0	-	-	-	-
CCOc1ccc(-n2c(SCC(=O)c3c(N)n(C)c(=O)n(C)c3=O)nnc2-c2cccnc2)cc1	0	0	9.1	0	0	0
Cc1cc2c(cc1S(=O)(=O)N1CCN(c3cccc(C(F)(F)F)c3)CC1)OCC(=O)N2	-	-	-	0	0	0
O=C1/C(=C/c2cccc3ccccc23)CCCc2ccccc21	61	-	0	0	0	0
Cc1noc(NS(=O)(=O)c2ccc(N/C=C\C(=O)c3ccc(F)cc3)cc2)c1C	0	0	8.6	0	0	0
Cc1cc2cc(CNC(=O)c3ccc(S(=O)(=O)N4CCCCC4)cc3)ccc2n1C	0	0	0	62	0	0
COCC(=O)N1CCC(Cn2nc(-c3cccs3)ccc2=O)CC1	0	-	-	-	-	-
COc1ccc(-c2noc(CSc3nnc(Cc4ccccc4)n3-c3ccc(Cl)cc3)n2)cc1	0	0	10	0	0	0
CCOc1ccc(S(=O)(=O)N2CCOCC2)c2ccccc12	-	-	-	0	0	0
CC(C)C(=O)N1CCN(c2ccc(NC(=O)c3ccc([N+](=O)[O-])o3)cc2Cl)CC1	0	116	0	0	0	0
Cc1[nH]c2ccccc2c1SCCN	-	0	-	0	0	0
SMILES	EP2 mod	PGE2 EP2 inh	RAM network inh	SKN-1 block	NR1D1 modulator	PG9 Ab binder
O=C(CCSc1nc(-c2ccc3c(c2)OCO3)cc(C(F)(F)F)n1)NCc1ccccn1	0	0	-	-	-	-
Cc1cc(C)c(C#N)c(SCC(=O)c2cccs2)n1	0	0	0	0	0	0
Cc1ccccc1N=C/C=C1/C=C(c2ccccc2)OC(C)(C)O1	0	0	0	0	0	0
CCc1cc2cccc(C)c2nc1SCC(=O)N1CCCC1	65	0	-	-	-	-
COc1cccc(NC(=O)N2CCCC2C(=O)Nc2cccc(NC(C)=O)c2)c1 (configuration not stated)	0	0	-	-	-	-
O=C(CCSc1nc(-c2ccc3c(c2)OCO3)cc(C(F)(F)F)n1)NCc1cccnc1	0	0	-	-	-	-
CN(CC(=O)NCC1CCCO1)S(=O)(=O)c1ccc(F)cc1 (configuration not stated)	0	0	-	-	-	-
Cc1ccccc1N(CC(=O)NC1CCCC1)C(=O)CCC(=O)Nc1nccs1	0	0	-	-	-	-
COc1ccccc1N(C(=O)c1snc(C(N)=O)c1N)C(C(=O)NC1CCCC1)c1ccco1 (configuration not stated)	-	0	0	0	0	0
C=CS(=O)(=O)c1ccc(Oc2ccc(S(=O)(=O)C=C)cc2)cc1	0	72	0	0	0	0
CC1CCN(C(=O)CSc2nc(COc3ccccc3)nc3ccccc23)CC1	81	0	-	-	-	-
C[C@H](CCC(=O)O)[C@H]1CC[C@@]2(C)[C@@H]3C(=O)C[C@H]4C(C)(C)[C@@H](O)CC[C@]4(C)[C@H]3C(=O)C[C@]12C	0	46	-	-	-	-
COc1cc2c(cc1OC)-c1cc(=Nc3c(C)cc(C)cc3C)n(C)c(=O)n1CC2	67	0	-	-	-	-
Cc1[nH]c2ccccc2c1SCc1ccccc1	0	0	0	40	0	0
C(=C\c1ccccn1)/c1ccncc1	0	0	-	0	0	0
CON/C=C(\C=Nc1ccc(Cl)cc1)c1ncc(C(F)(F)F)cc1Cl	0	0	11	0	0	0
COc1ccc(N2C(=O)/C(=C/c3ccc([N+](=O)[O-])cc3)C=C2c2ccccc2)cc1	0	0	0	40	0	0
Cc1cc(C)c(NC(=O)c2cc3ccccc3o2)c(Cl)c1	0	0	-	-	-	-
N=c1c(C(=O)NCc2ccco2)cc2c(=O)n3ccccc3nc2n1Cc1ccccc1	0	0	0	0	0	0
CCN(Cc1ccccc1)C(c1ccccn1)c1nnnn1C1CCCCC1 (configuration not stated)	64!	0	0	0	0	0
COc1cc2c(cc1OC)-c1cc(NC3CCCC3)nc(=O)n1CC2	0	0	0	0	0	0
COc1ccc(OC)c(C2NC(=O)C(C#N)=C(S)N2c2ccccc2)c1 (configuration not stated)	0	0	-	-	-	-
CCOc1ccc2nc(SCC(=O)N3CCCc4ccccc43)sc2c1	0	0	10.0	0	0	0
CCOC(=O)c1c(-c2ccccc2)oc2ccc(OCC(=O)O)cc12	68	0	-	0	0	0
Nc1nc(-c2ccc(-c3ccccc3)cc2)cs1	0	0	0	66	0	0
SMILES	EP2 mod	PGE2 EP2 inh	RAM network inh	SKN-1 block	NR1D1 modulator	PG9 Ab binder
CC1CCc2nc(NC(=O)CN3CCOCC3)sc2C1 (configuration not stated)	0	0	0	0	0	0
O=C(OCC(=O)N1N=C(c2ccc(Cl)cc2)CC1c1ccco1)c1ccccc1O (configuration not stated)	0	0	0	38	0	0
Nc1sc2c(c1C(=O)c1ccc(Cl)cc1)CCC2	83	0	-	-	-	-
CCOC(=O)c1c(NC(=O)c2cccs2)sc2c1CCC2	-	76	-	0	0	0
CC(C)(C)c1ncc(C(=O)NC2CCN(Cc3cccc(F)c3)CC2)cn1	0	0	-	-	-	-
CSc1cc(-c2ccco2)oc1C(=O)c1ccco1	-	-	-	36	0	0
Cc1nn(-c2ccccc2)c2c1C(c1ccc([N+](=O)[O-])cc1)N1C(=N2)C(=O)Nc2ccccc21 (configuration not stated)	0	0	0	0	0	0
COc1cc(NS(=O)(=O)c2ccc(C)cc2)c2c(c1N)C(=O)c1ccccc1C2=O	-	-	-	36	0	0
COc1ccc(-c2nnc(SCc3nnc(-c4ccccc4)o3)o2)cc1OC	0	0	-	-	-	-

Screening results: PubChem, several laboratories
